An excerpt weighted towards active compounds, which were near 21% of everything screened.
FBPA Giardia inh: qHTS Assay for Inhibitors of Fructose-1,6-bisphosphate Aldolase from Giardia Lamblia. A8B2U2. purified Giardia FBPA. hit rate 0.71% among 290,000. Potency, µM (highest dose often 59.6 µM), for the others: at the top dose activity, negative = inhibition, actives largely listed as inhibitors; also: potency is read from the fitted curve at half-maximal effect; % is scaled to controls: 0 for no effect and ±100 for the full control effect; nearly all actives have a fitted effect of over 55% in size
Target sequence (A8B2U2 whole entry, looked up): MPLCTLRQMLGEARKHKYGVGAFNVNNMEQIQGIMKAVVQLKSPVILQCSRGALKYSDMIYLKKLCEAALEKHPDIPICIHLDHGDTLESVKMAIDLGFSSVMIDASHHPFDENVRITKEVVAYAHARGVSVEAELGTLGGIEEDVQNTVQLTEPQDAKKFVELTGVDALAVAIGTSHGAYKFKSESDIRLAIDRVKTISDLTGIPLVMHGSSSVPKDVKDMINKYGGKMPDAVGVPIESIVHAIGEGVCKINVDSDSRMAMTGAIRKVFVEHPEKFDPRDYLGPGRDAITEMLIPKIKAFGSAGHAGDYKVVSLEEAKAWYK
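Giardia FBPA (40 nM reagent) was preincubated 10 min at RT with compound (up to 57.5 uM final), then substrate plus GAPDH/TPI/NAD/arsenate coupling system with diaphorase/resazurin was added; resorufin fluorescence (525/598 nm) was read after 20 min.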
Pf growth 96h: Primary qHTS for delayed death inhibitors of the malarial parasite plastid, 96 hour incubation; P. falciparum luciferase reporter growth, 96 h; Potency, µM (highest dose often 28.7 µM), for the others: top-dose activity change, negative = inhibition, most hits filed as inhibitors; hit rate 6.9% among 320,000; also: potency is read from the fitted curve at half-maximal effect; % is scaled to controls: 0 for no effect and ±100 for the full control effect
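Luminescence readout: decreased luciferase signal marks inhibited growth of reporter-expressing P. falciparum in infected red cells (2% hematocrit, 0.05% parasitemia final), exposed to compound two generations (96 h, 37 C, 5% CO2).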
NS1 inh: qHTS Assay for Inhibitors of Influenza NS1 Protein Function; Potency, µM (titrated, usually from 46.1 µM), without a hit: at the top dose activity, positive = more growth; hit rate 0.4% among 270,000; calls by dose curve; also: potency is read from the fitted curve at half-maximal effect; actives are rising curves; nearly all actives have a fitted effect of over 50% in size
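A cell-based growth assay was used: compounds that relieve NS1-induced slow growth of budding yeast raise OD600. Assay medium was yeast nitrogen base with ammonium sulphate and -URA supplement, pH 6.0, with 2% galactose.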
Shiga toxin inh: A qHTS for Small Molecule Inhibitors of Shiga Toxin; inhibition, % at 38.7 µM; hit rate 9.2% among 290,000; Vero cells, Shiga toxin protein synthesis inhibition reporter; AID 2315, 2010; in the data active = inhibition mostly above about 28%, no sharp cut-off; inactive = mostly below about 43%; also: 0% is about no effect
Pf growth 48h: Primary qHTS for delayed death inhibitors of the malarial parasite plastid, 48 hour incubation | P. falciparum luciferase growth in erythrocytes, 48 h | Potency, µM (highest dose often 28.7 µM), for inactives: top-dose activity change, negative = inhibition, most hits filed as inhibitors | hit rate 5.9% among 310,000 | AID 504832, 2011; also: potency is read from the fitted curve at half-maximal effect; % is scaled to controls: 0 for no effect and ±100 for the full control effect
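Here the parasites carry a stable luciferase gene and grow inside erythrocytes in Albumax-based RPMI medium with compound for one erythrocytic cycle. Activity is scored as loss of luminescent signal.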
Cycloheximide cs: Cycloheximide Counterscreen for Small Molecule Inhibitors of Shiga Toxin; cell reporter, cycloheximide protein synthesis inhibition counterscreen; max response, %; hit rate 12% among 300,000; in the data active = max response mostly above about 13%, no sharp cut-off; inactive = mostly below about 14%; also: read at 38.3 µM for the half of the compounds with a filed dose; 0% is about no effect
An asterisk follows results filed as active; ? = inconclusive; · = no result given; ! = a repeat was not active; [ ] = remark or other dose. Unless noted, calls follow the shape of the dose curve; as a rule, active = well fitted curve in the direction sought with a large enough effect; inconclusive = small, poorly fitted or top-dose-only effect, or another doubt; inactive = no such curve, though single readings can be large; an effect the other way counts as inactive or inconclusive.

SMILES	FBPA Giardia inh	Pf growth 96h	NS1 inh	Shiga toxin inh	Pf growth 48h	Cycloheximide cs
Cc1oc2ccc(NS(=O)(=O)c3cccc4cccnc34)cc2c1C(=O)OC(C)C	4%	19%	-7%	-16	7%	-1
O=C(Nc1ccccc1F)Nc1ccccc1Br	-6%	-19%	-3%	68*	43%	25*
CCOC(=O)c1c(-c2ccccc2)csc1NC(=O)CSc1nc(C)cc(C)n1	-5%	?	-25%	-6	13µM*	-5
Clc1ccc(/C=C/c2ncc3ccccn23)cc1	-3%	0%	-32%	83*	28%	33*
c1ccc(OCCOCCN2CCN(C(c3ccccc3)c3ccccc3)CC2)cc1	-14%	-23%	-30%	3	?	-3
Fc1ccc(OCCCCCn2ccnc2)cc1	?	4.1µM*	2%	-13	-24%	-2
S=C(Nc1ccc(Br)cc1)N1CCN(C2CCCCC2)CC1	26%	44%	3%	-6	-6%	-1
CC(=O)c1ccc(NC(=O)CSCCO)cc1	1%	·	3%	81*	12%	21*
COc1cccc(NC(=S)NCc2ccncc2)c1	1%	8.3µM*	3%	-12	6%	-2
CC1(C)Cc2cccc(C(=O)NC3CCN(Cc4ccccc4)CC3)c2O1	0%	?	3%	-15	?	-1
O=C(NNC(=O)c1ccc([N+](=O)[O-])cc1C(=O)O)c1ccncc1	-11%	10%	-2%	21	·	5
O=C(Cn1c(C(=O)OCCO)cc2ccccc21)c1ccccc1	6%	?	8%	·	-5%	-2
S=C(Nc1ccc(Cl)cc1)N1CCCCC1	3%	22%	18%	28	28%	13*
CCN1CCN(c2ccc(NC(=O)c3ccco3)cc2)CC1	·	5%	10%	34*	86%	42*
COc1ccc(-c2cc(-c3ccccc3)nc(N3CCCC3)n2)cc1OC	8%	0%	12%	-3	9.3µM*	-2
CC(CC(=O)N1CCN(c2ccccc2)CC1)S(=O)(=O)c1ccc2c(c1)NC(=O)CO2 (stereo not drawn)	·	5.9µM*	2%	-6	-5%	2
CCN(CC)S(=O)(=O)c1ccc2[nH]cc(C(=O)NC3CC3)c(=O)c2c1	7%	0.47µM*	3%	-5	-7%	1
FC(F)(F)c1ccc(N/N=C/c2cccnc2)nc1	-7%	?	-37%	71*	?	41*
CC(C)Cc1ccc(CN2CCCC(NC(=O)c3ccoc3)C2)cc1 (stereo not drawn)	·	64%	3%	32	10µM*	2
O=C(c1ccco1)N1CCCC(Nc2ccc3c(c2)OCCO3)C1 (stereo not drawn)	·	-22%	-3%	85*	90%	43*
Clc1ccc(CSc2ncccn2)cc1	2%	·	-1%	43*	64%	32*
O=C(O)C(Cc1c[nH]c2ccccc12)N1C(=O)c2ccccc2C1=O (stereo not drawn)	-6%	22%	-3%	9	9%	-2
COc1cccc(CC(=O)OCC(=O)NC(C)c2ccc(F)cc2)c1 (stereo not drawn)	·	-14%	·	·	-13%	·
CC(=O)N1CCC[C@@]2(CCN(c3ccncc3)C2)C1	-1%	·	·	·	·	·
CN(C)/C=C/C(=O)c1cccc([N+](=O)[O-])c1	-3%	3%	7%	-4	-2%	10
Cc1cccc(C(=O)N[C@H](C(=O)NCCc2ccc(S(N)(=O)=O)cc2)C(C)C)c1	-11%	5%	-5%	-8	-8%	-4
COC(=O)COc1ccc(-n2cnnn2)cc1	3%	15%	·	4	-11%[5.75 µM]	-3
Nc1nc(Nc2cccc(Cl)c2)nc(NCc2ccco2)c1[N+](=O)[O-]	-7%	?	-1%	36	?	34*
Cn1c(Cc2cccs2)nnc1SCC(=O)N1CCCc2ccccc21	-6%	?	6%	4	·	-6
O=C(O)c1ccc(S(=O)(=O)N(Cl)Cl)cc1	-14%	-11%	·	·	-5%	·

Assay outcomes deposited in PubChem BioAssay by National Center for Advancing Translational Sciences (NCATS).
